# Results as given in PubChem BioAssay AID651998 (The Scripps Research Institute Molecular Screening Center, 2013).
# Target: Acyl-protein thioesterase 1 (Homo sapiens) (UniProt O75608)
# Assay: LYPLA1 enzyme kinetics with inhibitors – biochemical, substrate-based fluorescence, Ki, Km, late-stage follow-up (AID 651998)
# Details: recombinant LYPLA1, resorufin acetate hydrolysis fluorescence, without test compound, enzyme Km for substrate
# Acyl-protein thioesterase 1 (Homo sapiens), sequence (O75608 whole entry, looked up): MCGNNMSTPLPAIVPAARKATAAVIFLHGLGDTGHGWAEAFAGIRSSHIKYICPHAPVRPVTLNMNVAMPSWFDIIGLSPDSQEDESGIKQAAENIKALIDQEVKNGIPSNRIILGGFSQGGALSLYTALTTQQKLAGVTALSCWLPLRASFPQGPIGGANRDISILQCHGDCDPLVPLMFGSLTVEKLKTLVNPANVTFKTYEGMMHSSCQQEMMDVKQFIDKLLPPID
smiles,measurement,value
O=C(CN1CCN(C(=O)c2ccco2)CC1)Nc1cc(C(F)(F)F)ccc1Cl,Km,28.3 µM
